# In all, about 33,000 sequences were measured (“E-score (-0.5 to 0.5)”: median about -0.015, highest 2% from about 0.3 on). For the sample, the highest values were picked, then their nearest neighbours and some sequences at random.
# Target: T1, Abf1 (UniProt P14164)
# T1 sequence: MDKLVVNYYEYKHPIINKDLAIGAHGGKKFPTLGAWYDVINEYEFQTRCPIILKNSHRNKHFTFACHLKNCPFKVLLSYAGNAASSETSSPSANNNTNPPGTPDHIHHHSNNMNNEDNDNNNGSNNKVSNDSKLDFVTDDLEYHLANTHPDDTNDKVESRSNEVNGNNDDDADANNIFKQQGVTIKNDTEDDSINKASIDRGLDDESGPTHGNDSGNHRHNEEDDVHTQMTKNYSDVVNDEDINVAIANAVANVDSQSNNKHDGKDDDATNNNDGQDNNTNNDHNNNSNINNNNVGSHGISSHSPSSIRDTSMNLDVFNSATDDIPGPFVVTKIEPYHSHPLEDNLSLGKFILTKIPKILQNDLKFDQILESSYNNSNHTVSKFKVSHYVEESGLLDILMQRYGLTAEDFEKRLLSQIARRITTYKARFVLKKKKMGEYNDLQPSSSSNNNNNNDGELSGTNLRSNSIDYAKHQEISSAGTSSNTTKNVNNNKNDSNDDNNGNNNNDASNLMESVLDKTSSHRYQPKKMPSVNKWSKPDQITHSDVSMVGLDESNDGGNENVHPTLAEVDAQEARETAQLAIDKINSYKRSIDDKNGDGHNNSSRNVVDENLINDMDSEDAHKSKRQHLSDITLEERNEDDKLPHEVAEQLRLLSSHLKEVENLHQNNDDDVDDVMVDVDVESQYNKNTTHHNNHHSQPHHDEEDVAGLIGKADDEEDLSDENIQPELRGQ
# Assay: PBM E-score (8-mer binding enrichment) (E-score (-0.5 to 0.5)); higher = stronger / more preferred TF binding
# Conditions: protein concentration: 200 nM; construct: GST-full length
# Procedure, shortened: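 PURExpress in vitro transcription/translation supplied GST-tagged yeast transcription factors, either full-length or DNA-binding domain. Applied at about 100-200 nM to universal all-10-mer Agilent arrays double-stranded by primer extension, the bound protein was detected with fluorescent anti-GST. E-scores, modified Wilcoxon-Mann-Whitney statistics, were given by the Universal PBM Analysis Suite to ungapped eight-base words pooled with their reverse complements after masliner normalisation.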
row,Sequence,PBM E-score
1,GTTACTCA,0.0462
2,AGTTATAT,0.16
3,TATGCGGA,0.0153
4,CACGAAAC,0.272
5,ATCTTATG,0.0695
6,AGTGATAG,0.303
7,CTCACTAC,0.203
8,ATGTTAAT,-0.0223
9,CCTTGAAG,-0.111
10,GATGGTGA,0.0135
11,AGCGTGAC,0.186
12,CTCGTTGA,0.0588
13,TGTACAAA,0.0674
14,ACGATACG,0.334
15,ATCATGAT,0.416
16,GTCGTTTA,0.298
17,ACGTATGC,0.014
18,GATTACAC,0.0768
19,GACGGGAA,0.098
20,AGTACTCA,-0.0128
21,CGACGTAC,0.322
22,GCGTATGA,0.0421
23,GTATGACA,0.176
24,AAGACCGG,-0.0657
25,ACGTGATG,0.215

row,Sequence,PBM E-score
1,CCGTACCC,0.267
2,GGGCAGCA,-0.256
3,CGGCCCGC,-0.121
4,ATCGTCAT,0.349
5,CCTAAATC,0.154
6,CTCGCATA,-0.0654
7,ACCGTGCT,0.139
8,ACCTGGCC,-0.0752
9,AGGGTAAT,0.0413
10,AGACCTAA,-0.206
11,AGCAGGTG,-0.0258
12,AAGTGAGG,-0.0213
13,GACGAAGA,0.253
14,CAACGTTC,-0.145
15,AGCCAGAG,-0.0331
16,ACCATCCC,-0.155
17,GTGGTATA,-0.0621
18,CACGACGG,0.356
19,CATCCCCG,-0.108
20,GTATAAAC,0.22
21,CTATGATA,0.143
22,CGACACGA,0.298
23,ACTTCGCA,0.0373
24,CGAGGGAC,-0.189
25,GCATATCC,0.179
